Records with an inconclusive call do not appear. Where a call stands in place of a potency, no number is given. Active and inactive are the calls of the source. Calls come from the whole dose curve.
Assay: qHTS assay for small molecules that induce genotoxicity in human embryonic kidney cells expressing luciferase-tagged ATAD5 - cell viability (AID 651634); note: nearly all actives have a fitted effect of over 25% in size
Details: HEK293T ATAD5-luc cells viability, CellTiter-Fluor, 15.5 h; series mostly up to 83.3 µM
Excerpt: National Center for Advancing Translational Sciences [NCATS]
NIH Chemical Genomics Center [NCGC]
U.S. Environmental Protection Agency [EPA]
National Institutes of Environmental Health Sciences [NIEHS]
National Toxicology Program [NTP]
U.S. Food and Drug Administration [FDA]
Enhanced Level of Genome Instability Gene 1 (ELG1; human ATAD5) protein levels increase in response to various types of DNA damage. Using a luciferase reporter-gene tagged with ElG1, a cell-based assay [developed by Kyungjae Myung, NHGRI, NIH] was used to measure the induction of ATAD5 in human embryonic kidney cells (HEK293T). So, increase in luciferase activity can be used to identify the compounds that cause genetic stress. In addition to genotoxicity, these cells were also used to test for cytotoxicity by measuring the protease activity within live cells.
Tox21 Assay Protocol Summary:
For cytotoxicity screening, 2,000 cells in 5 uL/well were dispensed into white, solid-bottom 1536-well plates using a Multidrop Combi (Thermo Scientific) dispenser. Following transfer of 23 nL compound or DMSO vehicle by a pin tool, the plates were incubated 15.5 hr at 37C and 5% CO2. 1 ul CellTiter-Fluor reagent (Promega, Madison, WI) was then added to each plate and following 30 min incubation at 37C, fluorescence intensity was quantified on a ViewLux CCD-based plate reader.
Potency is the fitted concentration of half-maximal effect.

Row | SMILES | Potency
1 | C=CC(=O)OCCN(C)C | inactive
2 | c1ccc2c(c1)CCNC2 | inactive
3 | CCC(=O)OC1(c2ccccc2)CCN(C)CC1 | inactive
4 | CCCOc1nn(C(=O)NS(=O)(=O)c2ccccc2C(=O)OC)c(=O)n1C | inactive
5 | O=[N+]([O-])CCO | inactive
6 | ClC1=C(Cl)C2(Cl)C(CBr)CC1(Cl)C2(Cl)Cl (stereo not given) | inactive
7 | OCC(Cl)CCl (stereo not given) | inactive
8 | CC(C)(C)C(=O)Cl | inactive
9 | O=c1[nH]c2ccccc2o1 | inactive
10 | NC(=O)CS(=O)C(c1ccccc1)c1ccccc1 (stereo not given) | inactive
11 | O=C(Cl)OCc1ccccc1 | inactive
12 | CC(C)(C)C(=O)C(Cl)Cl | inactive
13 | CCOC(=O)C(SP(=S)(OC)OC)c1ccccc1 (stereo not given) | inactive
14 | COP(=O)(OC)O/C(C)=C/C(=O)N(C)C | inactive
15 | S=C=S | inactive
16 | C=C(Cl)CCl | inactive
17 | N[C@@H](Cc1ccc(Oc2cc(I)c(O)c(I)c2)c(I)c1)C(=O)O | inactive
18 | Cc1ccc2c(c1)C1CN(C)CCC1N2 (stereo not given) | inactive
19 | CC1NCCOC1c1ccccc1 (stereo not given) | inactive
20 | C#CC(C)(C)O | inactive

Row | SMILES | Potency
21 | Cc1ccc(S(=O)(=O)N[C@@H](CCCCN)C(=O)CCl)cc1 | 29.8 µM (active)
22 | O=c1[nH]oc2c1CCNC2 | inactive
23 | CCOC(=O)c1ncn2c1CN(C)C(=O)c1c(I)cccc1-2 | inactive
24 | COC1=CC(=O)O[C@@H](/C=C/c2ccccc2)C1 | inactive
25 | CCN(CC)CCOC(=O)C(O)(c1ccccc1)c1ccccc1 | inactive
26 | CCN(CC)C1CCCCC1 | inactive
27 | CCCCCCCC(=O)Cl | inactive
28 | CC(O)CCl (stereo not given) | inactive
29 | COC(=O)c1ccc(CBr)cc1 | inactive
30 | CCCC(C)C1(CC)C(=O)N=C(S)NC1=O (stereo not given) | inactive
31 | C(COCC1CO1)OCC1CO1 (stereo not given) | inactive
32 | CCOC(=O)NC(C)(C)Cc1ccc(Cl)cc1 | inactive
33 | CCCC[N+](=O)[O-] | inactive
34 | CC(C)(C)c1cc(O)ccc1O | inactive
35 | CC(Cc1ccccc1)NCCn1cnc2c1c(=O)n(C)c(=O)n2C (stereo not given) | inactive
36 | CC1=C2[C@H]3OC(=O)[C@@H](C)[C@@H]3CC[C@@]2(C)C=CC1=O | inactive
37 | CON(C)C(=O)Nc1ccc(Br)c(Cl)c1 | inactive
38 | COc1cccc([C@@]2(O)CCCC[C@@H]2CN(C)C)c1 | inactive
39 | CC[C@@H](CO)NC(=O)[C@@H]1C=C2c3cccc4[nH]cc(c34)C[C@H]2N(C)C1 | inactive
40 | O=C(CCl)NCO | inactive
